High-throughput results (PubChem)
The list is not random: actives were taken first. Their share in the collection is about 19%.
TDP1 cell CPT = growth inhibition of DT40 Tdp1-/-;hTDP1 cells with camptothecin (screen for TDP1 inhibitors); chicken DT40 Tdp1-/-;hTDP1 cells + 20 nM CPT, ATP luminescence, 48 h; Potency, µM (series often up to 46.2 µM), for the others: at the highest dose activity change, negative = growth inhibition, hits mostly inhibitors; 420,000 compounds, 12% hits; also: potency is read from the fitted curve at half-maximal effect; nearly all actives have a fitted effect of over 55% in size
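Cell growth measured by CellTiter-Glo luminescence after a minimum 48 h, 37 C compound exposure with 20 nM CPT in Tdp1-knockout DT40 cells stably expressing hTDP1, seeded 400/well; qHTS titration format.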
Giardia kill = Giardia lamblia killing. Giardia lamblia trophozoite viability. activity change, % at 7.66 µM, hits read low. 340,000 compounds, 0.15% hits. AID 540267; in the data active = activity change below about -80%; inconclusive = between about -30% and that limit;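 also: parasites exposed to compound for two days anaerobically before the ATP read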
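Compounds were tested on trophozoites seeded at 100 cells/well and held 48 hrs at 37 deg C anaerobically. An ATP-based luminescent kit measured the remaining live cells.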
IL-1B inflam inh = inflammasome signaling inhibition, IL-1 beta readout; AID 743279; activity change, % at 57.5 µM; THP-1 LPS/ATP IL-1B secretion, AlphaLISA, 16 h; stronger effect = lower value; 360,000 compounds, 4.7% hits; in the data active = activity change below about -50%; inconclusive = mostly about -30% to -49%
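THP-1 cells pretreated 1 hr with compounds (up to 57.5 uM final), then stimulated with LPS (250 ng/mL final) plus ATP (1.25 mM final); secreted IL-1B measured by AlphaLISA after 16 hr, decreased signal indicating inhibition.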
DT40 TDP1 no CPT = qHTS for Inhibitors of human tyrosyl-DNA phosphodiesterase 1 (TDP1): qHTS in cells in absence of CPT; DT40 Tdp1-/- hTDP1 cells, no CPT, ATP luminescence, 48 h; Potency, µM (top dose mostly 46.2 µM), for inactives: at the top dose activity change, negative = growth inhibition, most hits filed as inhibitors; 420,000 compounds, 15% hits; also: potency is read from the fitted curve at half-maximal effect; nearly all actives have a fitted effect of over 55% in size
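DT40 Tdp1-/-;hTDP1 cells, no CPT (DMSO vehicle only), 400 cells/well; compounds pin-transferred; ≥48 hr, 37 °C; CellTiter-Glo 30 min RT dark, luminescence read.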
ELG1 DNA repair = inhibitors of ELG1-dependent DNA repair in HEK293T cells; Potency, µM (titrated, usually from 46.1 µM), for inactives: at the highest dose activity change, negative = inhibition, usual class: inhibitors; 330,000 compounds, 2.3% hits; HEK293T ELG1-luciferase reporter, luminescence, 16 h; DNA damage induced by 5-fluorouridine; AID 504467; also: potency is read from the fitted curve at half-maximal effect; nearly all actives have a fitted effect of over 55% in size
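Quantitative HTS, concentration-response format. 2,000 cells/well co-treated with 5-fluorouridine and compound, 16 hr in 5% CO2 at 37 °C; ONE-Glo luminescence read after 30 min.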
TDP1 block = blocks human tyrosyl-DNA phosphodiesterase 1; Q9NUW8; recombinant TDP1, AlphaScreen DNA substrate cleavage; Potency, µM (doses to about 130 µM), without a hit: at the highest dose activity change, negative = inhibition, actives largely listed as inhibitors; 350,000 compounds, 0.28% hits; AID 485290; also: potency is read from the fitted curve at half-maximal effect; nearly all actives have a fitted effect of over 40% in size
Target sequence (Q9NUW8 whole entry, looked up): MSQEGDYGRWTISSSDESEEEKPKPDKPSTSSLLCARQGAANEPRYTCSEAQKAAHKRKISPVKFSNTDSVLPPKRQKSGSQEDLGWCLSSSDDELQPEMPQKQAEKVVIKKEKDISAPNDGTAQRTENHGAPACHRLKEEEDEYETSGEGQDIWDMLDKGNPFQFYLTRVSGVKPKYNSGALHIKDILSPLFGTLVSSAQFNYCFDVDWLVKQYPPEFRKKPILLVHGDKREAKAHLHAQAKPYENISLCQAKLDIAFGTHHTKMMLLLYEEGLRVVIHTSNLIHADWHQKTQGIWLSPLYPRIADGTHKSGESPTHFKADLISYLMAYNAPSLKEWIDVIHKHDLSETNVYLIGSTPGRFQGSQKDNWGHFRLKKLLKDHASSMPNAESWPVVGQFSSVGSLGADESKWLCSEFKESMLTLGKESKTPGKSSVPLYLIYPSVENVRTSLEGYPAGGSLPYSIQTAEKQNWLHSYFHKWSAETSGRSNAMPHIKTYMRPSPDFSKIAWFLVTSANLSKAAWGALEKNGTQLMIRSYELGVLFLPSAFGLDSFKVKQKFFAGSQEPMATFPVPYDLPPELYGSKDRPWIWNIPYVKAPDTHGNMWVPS
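Recombinant E. coli-expressed Tdp1 (1 nM) preincubated with compound 15 min at RT, then 5'-biotin/3'-phosphotyrosine-FITC DNA substrate (15 nM) added for 5 min. AlphaScreen beads (10 ug/ml) added, 10 min RT; tyrosine-FITC cleavage read as signal loss.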
Starred values were filed as active, the others as inactive. Unless noted, calls follow the shape of the dose curve; as a rule, active = well fitted curve in the direction sought with a large enough effect; inconclusive = small, poorly fitted or top-dose-only effect, or another doubt; inactive = no such curve, though single readings can be large; an effect the other way counts as inactive or inconclusive. % is scaled to controls: 0 for no effect and ±100 for the full control effect.

What do the screens show for `O=C(CCc1nnc(CCc2ccccc2)o1)N1CCCC1c1nccs1` (stereo not given)?
TDP1 cell CPT: -2%; Giardia kill: 10; IL-1B inflam inh: -9; DT40 TDP1 no CPT: -4%; ELG1 DNA repair: 6%; TDP1 block: 6%

What do the screens show for `COC(=O)C1=C(C(=O)OC)C(C(=O)OC)N2C=CC=CC2=C1C(=O)OC` (stereo not given)?
TDP1 cell CPT: -11%; IL-1B inflam inh: 22; DT40 TDP1 no CPT: -6%

Results for NC(=S)N/N=C/c1ccc(Br)o1 ?
TDP1 cell CPT: -20%; Giardia kill: 0; IL-1B inflam inh: -11; DT40 TDP1 no CPT: -15%; ELG1 DNA repair: 1%; TDP1 block: 4%

What do the screens show for `CC(C)CN(C)C(=O)CCc1nnc(Cc2ccc(-c3ccccc3)cc2)o1`?
TDP1 cell CPT: inconclusive; Giardia kill: -29; IL-1B inflam inh: 12; DT40 TDP1 no CPT: 12µM*; ELG1 DNA repair: -20%; TDP1 block: 5%

Results for CC1(Cc2ccc(C(F)(F)F)o2)C(=O)Nc2ccc(-c3cccc(C(F)(F)F)c3)cc21 (stereo not given) ?
TDP1 cell CPT: 15µM*; IL-1B inflam inh: -9; DT40 TDP1 no CPT: 12µM*

How did O=C(COC(=O)CC1CC2CCC1C2)NCc1ccccc1 (stereo not given) do in these assays?
TDP1 cell CPT: -1%; Giardia kill: -15; IL-1B inflam inh: 17; DT40 TDP1 no CPT: -21%; ELG1 DNA repair: 19%; TDP1 block: 0%

Results for C[C@H](CO)N1C[C@H](C)[C@@H](CN(C)C(=O)Cc2ccccc2)OCCCC[C@H](C)Oc2ccc(NC(=O)NC3CCCCC3)cc2C1=O ?
TDP1 cell CPT: inconclusive; IL-1B inflam inh: -9; DT40 TDP1 no CPT: inconclusive

How did CCCCCCCN(CC)CCCC(O)c1ccc(NS(C)(=O)=O)cc1 (stereo not given) do in these assays?
TDP1 cell CPT: inconclusive; DT40 TDP1 no CPT: -25%

How did CCn1c2c(c(=N)c3ccccc31)CCC2 do in these assays?
TDP1 cell CPT: 5%; Giardia kill: 3; IL-1B inflam inh: -2; DT40 TDP1 no CPT: -25%; ELG1 DNA repair: 21µM*; TDP1 block: -1%

Results for CCC1CN(C(=O)NCc2ccccc2)c2ccccc2O1 (stereo not given) ?
TDP1 cell CPT: -13%; Giardia kill: 17; IL-1B inflam inh: -25; DT40 TDP1 no CPT: inconclusive; ELG1 DNA repair: -7%

How did Cc1ccc2oc(=O)c3cc(C(=O)Nc4ccc(F)cc4F)sc3c2c1 do in these assays?
TDP1 cell CPT: inconclusive; DT40 TDP1 no CPT: 26µM*; TDP1 block: -3%

How did O=C(NCc1cccc(Cl)c1)NCc1noc2ccccc12 do in these assays?
TDP1 cell CPT: inconclusive; DT40 TDP1 no CPT: 16µM*; TDP1 block: 0%

How did Cc1cc(C)cc(NC(=O)C(Sc2ncnc3ccccc23)c2ccccc2)c1 (stereo not given) do in these assays?
TDP1 cell CPT: inconclusive; Giardia kill: -21; IL-1B inflam inh: -58*; DT40 TDP1 no CPT: inconclusive; ELG1 DNA repair: 0%; TDP1 block: -3%

How did CCc1nc2c(OCCOc3ccc(F)cc3)cccn2c1N(C=O)Cc1ccc(OC)cc1 do in these assays?
TDP1 cell CPT: inconclusive; IL-1B inflam inh: -21; DT40 TDP1 no CPT: inconclusive

Results for C=CCOc1c(Cl)cc(CNCCCN2CCOCC2)cc1OC ?
TDP1 cell CPT: 23µM*; Giardia kill: 8; IL-1B inflam inh: 4; DT40 TDP1 no CPT: -77%; ELG1 DNA repair: -26%

Results for OC(CN1C2=NCCCN2c2ccccc21)c1ccc(Cl)cc1 (stereo not given) ?
TDP1 cell CPT: inconclusive; Giardia kill: 7; IL-1B inflam inh: -8; DT40 TDP1 no CPT: 18µM*; ELG1 DNA repair: 3%; TDP1 block: 5%
